The structures appear in SMILES notation. The whole screen tested about 320,000 compounds, of which about 500 (0.16%) were called active. Only a selection was taken, and actives are over-represented in it overall. A number with no mark means an inactive call.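 How the source made its calls: active means inhibition above the mean of all tested compounds plus 3 SD, set per campaign (cut at about 14% in these data); inactive means the rest.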

The target in this assay is Acyl-protein thioesterase 1 (Homo sapiens) (UniProt O75608). Nature of the assay: LYPLA1 inhibitors, primary screen, counter-screen for PME1 inhibitor project, biochemical, fluorescence polarization, FP-Rh probe ABPP (AID 2174).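 Further: inhibitors block serine hydrolase probe labeling of LYPLA1 so polarization falls; 0% = enzyme with DMSO and 100% = wells lacking LYPLA1.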 Particulars: recombinant LYPLA1, FP-Rh probe fluorescence polarization; at 5.9 µM; stronger effect = higher value. In general terms: A counterscreen serves to expose hits that act by an unwanted route or on another target.
Sequence of Acyl-protein thioesterase 1 (Homo sapiens) (O75608 whole entry, looked up): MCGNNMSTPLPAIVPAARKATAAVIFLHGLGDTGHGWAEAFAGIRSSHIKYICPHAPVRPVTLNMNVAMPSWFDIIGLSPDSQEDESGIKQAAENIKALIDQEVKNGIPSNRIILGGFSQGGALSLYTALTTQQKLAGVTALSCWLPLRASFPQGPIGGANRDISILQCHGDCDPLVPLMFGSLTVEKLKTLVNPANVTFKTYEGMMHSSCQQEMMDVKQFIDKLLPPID
In the case of `CC1(C)CC(=O)C/C(=N\NC(=O)c2cccs2)C1`, the inhibition (as a rule, the relative decrease from the control value, in per cent) was -2.89%.
Next, `CCN1C(=O)/C(=C2/Sc3ccccc3N2CCCS(=O)(=O)O)SC1=S`: 14.2% (active); `C/C(Cn1nnc2ccccc21)=N\OC(=O)c1cc(F)c(F)cc1Cl`: -3.21%.
In the case of `Cn1nccc1C(=O)N1CCCC(C(=O)c2ccc(Oc3ccccc3)cc2)C1` (stereo not given), the inhibition was 6.29%.
Next, `O=S(=O)(NCCCN1CCOCC1)c1ccc(F)c(Cl)c1`: 2.43%.
The result for `O=C(CSc1nc2ccccc2c(=O)n1-c1ccc(F)cc1)NC1CC1` reads 0.87%.
Next, `O=C(O)c1ccccc1NC(=S)NC(NC(=O)c1ccccc1[N+](=O)[O-])C(Cl)(Cl)Cl` (stereo not given): 2.28%.
Turning to `CSc1c(SCc2ccccc2)cnn(Cc2ccccc2)c1=O`, the inhibition is 15% (active).
The result for `COc1ccc(-c2nc(CS(=O)CC(=O)NCc3ccccn3)c(C)o2)cc1` (stereo not given) reads 25% (active).
Next, `CCC(Cc1ccccc1)NC(=O)C1CCCCC1` (stereo not given): -0.48%; `Cc1ccc(C2=NN(C)c3nc4ccccc4n3C2)cc1`: -2.83%; `COC(=O)C1=C(C(=O)OC)[C@@H]2N(C)c3ccccc3[C@@]23C[C@@H](C(=O)OC)N(C(C)=O)C3=N1`: -0.85%.
Next, `COc1ccc(NS(=O)(=O)c2cccc(C(=O)NCCc3ccc(S(N)(=O)=O)cc3)c2)cc1`: 0.92%; `Cc1cc(-c2ccccc2)nc(N2CCC(C(=O)NC34CC5CC(CC(C5)C3)C4)CC2)n1`: -0.18%; `O=C(NC1CC1)C1=C[C@H](c2c[nH]c3ccccc23)C[C@H](OCc2ccc(CO)cc2)O1`: 0.98%.
Turning to `O=C(NC(Cc1ccc(O)cc1)C(=O)O)/C(=C/c1ccccc1)NC(=O)c1ccccc1` (stereo not given), the inhibition was -3.61%.
The result for `CN(Cc1ccc(F)cc1Cl)S(=O)(=O)c1cccs1` reads 4.05%; that for `COCCCN(C(=O)CSCc1ccc(C)cc1)c1c(N)n(Cc2ccccc2)c(=O)[nH]c1=O`, -5.33%.
The result for `CCn1cc(CN2CCC(C(=O)Nc3cccc(-c4cccc(Cl)c4)c3)CC2)c(C)n1` reads -1.53%; that for `CCn1c(SCc2ccccc2)nc2cc(OC)c(OC)cc2c1=O`, -1.81%; that for `COc1ccccc1N1CC(C(=O)NCCN2C(=O)S/C(=C\c3cccnc3)C2=O)CC1=O` (stereo not given), -0.75%.
The result for `CN=C1SC(C(=O)O)CC(=O)N1C` (stereo not given) reads -2.92%; that for `O=C(O)CCS(=O)(=O)c1ccc(-c2ccccc2)cc1`, -0.07%.
In the case of `COc1cccc(NC(=S)NC(=O)c2c(Cl)c(C)nn2C)c1`, the inhibition was -3.22%.
With `COc1cc(OC)cc(-c2c(-c3ccc(F)cc3)c3cc(-c4ccc5cc[nH]c5c4)ccc3n2C)c1`, the inhibition was -1.29%.
The result for `COc1cccc(NC(=O)C2CCCN2C(=O)OCc2ccccc2)c1` (stereo not given) reads 1.14%.
The result for `COc1cccc(NC(=O)N2C3CCCC2CC(NC(C)=O)C3)c1` (stereo not given) reads -0.11%; that for `O=C(CN1CCCCCC1)Nc1ccc(S(=O)(=O)N2CCCCC2)cc1`, 1.21%.
Regarding `CCOC(=O)c1sc2nc(C)nc(Nc3ccc(OC)c(OC)c3)c2c1C`, the inhibition is -0.83%.
Next, `CCOc1ccc(S(=O)(=O)N/N=C(\C)c2ccc(Cl)c(Cl)c2Cl)cc1`: 0.76%.
In the case of `Cc1ccc(S(=O)(=O)N2CCC(C(=O)N[C@@H](C)C(=O)NCCc3ccccc3)CC2)cc1`, the inhibition is 2.54%.
The result for `CC(=O)Nc1ccc(N2C(=O)C3C4CC(=O)C(c5ccccc54)C3C2=O)cc1` (stereo not given) reads 1.72%; that for `Cc1cc2ccccn2c1C(=O)c1cccc(S(=O)(=O)N2CCOCC2)c1`, -1.9%; that for `O=C(CSc1ncnc2c1nnn2Cc1ccc(F)cc1)NC1CCCC1`, 1.1%.
The result for `Cn1cc(/C=C/C(=O)N2CCCC(C(=O)c3ccc(C(F)(F)F)cc3)C2)cn1` (stereo not given) reads -3.26%.
The result for `CCOc1ccc(N2CC(C(=O)NCCN3C(=O)S/C(=C\c4cccnc4)C3=O)CC2=O)cc1` (stereo not given) reads 7.93%; that for `COC(=O)c1ccc2ccccc2c1OC1OC(CO)C(O)C(O)C1NC(C)=O` (stereo not given), -2.18%.
For `O=C(N/N=C/c1ccsc1)c1cc(O)cc(O)c1`, the inhibition was 3.13%.
In the case of `COc1ccc(/C=C2\CCCC3C2=NN(C(=O)c2scnc2C)C3c2ccc(OC)cc2)cc1` (stereo not given), the inhibition is -3.35%.
As to `O=C(CSc1nnc(-c2ccoc2)o1)N1CCOCC1`, the inhibition was -2.17%.
Next, `Cc1cc(OCC(=O)N2CCN(c3ncccn3)CC2)ccc1Cl`: -2.47%; `CC(C)(CNC(=O)CNC(=O)C1CCCCC1)N1CCOCC1`: -3.79%.
Consider `CCCN(CCC)C(=O)C1c2ccccc2Oc2ccccc21`, for which the inhibition is -1.51%.
`CCOc1ccc(N(CC(=O)NCCc2ccc(OC)cc2)S(C)(=O)=O)cc1`: the inhibition was 1.18%.
On to `COc1cc(OC)cc(C(=O)NNC(=O)CNC(=O)c2ccc(Br)o2)c1`, for which the inhibition was -3.43%.
In the case of `Cc1ccc(OCC(=O)Oc2ccccc2[N+](=O)[O-])cc1`, the inhibition is 1.05%.
The result for `CCc1c(SCCC(=O)O)nc2ccccc2c1C` reads 2.67%; that for `O=C(c1ccc(Br)o1)N1CCN(CCOc2ccccc2)CC1`, 2.69%; that for `CCOc1ncccc1C(=O)OCC(=O)c1c[nH]c2ccccc12`, -4.27%.
Next, `O=C(Nc1nnc(C2COc3ccccc3O2)o1)c1ccc(F)cc1` (stereo not given): -3.93%; `CCOc1ccc(C(=O)NC(=S)Nc2ccc(NC(=O)C(C)C)cc2)cc1[N+](=O)[O-]`: 2.01%.
The result for `COc1ccc(S(=O)(=O)N/N=C\c2ccc(OC)c(COc3ccc(C)cc3[N+](=O)[O-])c2)cc1` reads 3.24%.
For the compound `CC(C)c1ccc(S(=O)(=O)N2CCN(C(=O)CN3C(=O)NC(C)(c4ccccc4)C3=O)CC2)cc1` (stereo not given), the inhibition is 0.26%.
Next, `COc1cccc(-c2nc(CS(=O)CC(=O)NCc3ccc(F)cc3)c(C)o2)c1` (stereo not given): 1.75%; `COc1ccc(C(C)NC(=O)C2CCCC2)cc1` (stereo not given): 0.96%.
The result for `C=CCNC(=S)NNC(=O)c1cc(Cl)ccc1OC` reads 1.08%; that for `CCNC(=O)CC1C(=O)N(c2ccc(F)cc2)C(=O)N1Cc1cccs1` (stereo not given), 1.31%.
The result for `CCOc1ccc(C(=O)NC(=S)Nc2ccc(N3CCOCC3)c(Cl)c2)cc1[N+](=O)[O-]` reads 19.9% (active); that for `CCN(CC)C(=O)CSc1ncnc2c1cnn2-c1ccccc1`, -1.45%.
Take `Cc1cccc(-n2c(SCC(N)=O)nc3c(c2=O)C2(CCCCC2)Cc2ccccc2-3)c1`: the inhibition is -3.86%.
Turning to `CCCCn1c(N)c(N(CCC(C)C)C(=O)c2ccc([N+](=O)[O-])o2)c(=O)[nH]c1=O`, the inhibition was -7.18%.
Take `CC/C(=N\NC(=O)c1c(C)nc2ccccn12)c1ccc(Cl)cc1`: the inhibition was -2.24%.
Next, `CCOc1ccc(C(=O)NCC(=O)N2CCN(c3ccc(C(F)(F)F)cn3)CC2)cc1`: 2.56%.
Take `O=C(Cc1ccccc1F)NC1CCSc2ccccc21` (stereo not given): the inhibition is -2.96%.
Next, `CN(CCOc1ccccc1)C(=O)c1cc(COc2c(F)cccc2F)on1`: 17.4% (active); `O=C(O)CSc1nccn1-c1cccc(Cl)c1`: -1.21%.
In the case of `Cc1c(C)c2ccc(OCC(=O)N3CCN(c4cccc(Cl)c4)CC3)cc2oc1=O`, the inhibition was 6.19%.
Next, `CC[N+](C)(CC)CCC[n+]1c(-c2ccccc2)c2cc(N)ccc2c2ccc(N)cc21`: 60.1% (active); `CCCCn1c(N)c(N(CC(C)C)C(=O)C2CSC3(C)CCC(=O)N23)c(=O)[nH]c1=O` (stereo not given): -1.21%.
With `Cc1cccc(N2CCC(NCc3c(C(=O)N4CCCCC4)nc4c(C)cccn34)CC2)c1`, the inhibition is 0.61%.
Next, `O=C(c1ccco1)N1CCN(CC(=O)N(C2CCCCC2)C2CCS(=O)(=O)C2)CC1` (stereo not given): 5.75%; `CCN(Cc1ccccc1)S(=O)(=O)c1cc(C(=O)O)ccc1OC`: -4.32%; `COc1ccc2c(c1)OC(O)(C(F)(F)C(F)F)CC2=O` (stereo not given): 0.29%.
On to `Cc1ccccc1C(=O)NC(=S)NC1CC1`, for which the inhibition was -2.2%.
The result for `COc1cccc(C(C(=O)NC2CCCC2)N(C(=O)c2ccco2)c2cccc(C(C)=O)c2)c1OC` (stereo not given) reads 0.23%; that for `CCOC(=O)NN1C(=O)c2ccccc2NC1c1ccccc1O` (stereo not given), 2.15%; that for `CN1C(=O)c2ccccc2C(C(=O)NCCCN2CCCC2)C1c1c[nH]c2ccccc12` (stereo not given), 3.18%.
The result for `COc1ccc(N2CC(C(=O)NCCN3C(=O)S/C(=C\c4cccnc4)C3=O)CC2=O)c(OC)c1` (stereo not given) reads 67.3% (active); that for `CC1(C)OC(=O)C(=CNC(CO)C(=O)O)C(=O)O1` (stereo not given), -1.91%; that for `CN1CCN(C(=O)N2c3ccccc3CCc3ccccc32)CC1`, 3.26%.
Next, `CCOc1ccccc1N1CCN(C(=O)c2ccc3[nH]c(C)c(C)c3c2)CC1`: 14.2% (active); `CCCCCCNCCn1cnc2c(N)ncnc21`: -4.2%.
In the case of `CCCCn1c(N)c(N(CC(C)C)C(=O)CN(C)S(=O)(=O)c2ccc(F)cc2)c(=O)[nH]c1=O`, the inhibition is -3.12%.
The result for `COc1ccccc1C(=O)NC(CCSC)C(=O)N1CCN(C(C)=O)CC1` (stereo not given) reads -1.6%; that for `CC(Oc1ccc(F)cc1)C(=O)N1CCN(c2ncccn2)CC1` (stereo not given), -4.75%.
The result for `O=c1[nH]n(-c2ccc([N+](=O)[O-])cc2)c(=O)c2ccccc12` reads 22.9% (active); that for `CCOc1ccc(S(=O)(=O)N2CCCC(C(=O)N3CCC(C(N)=O)CC3)C2)cc1Cl` (stereo not given), -0.84%.
The result for `CCOC(=O)c1nnn2c1nc(N1CCN(c3ccccc3)CC1)c1ccccc12` reads -0.46%.
With `Cn1ccc(=NC=C(C#N)C#N)c2ccccc21`, the inhibition is -3.88%.
Next, `O=C1NC2(CCCCCC2)C(=O)N1CCS(=O)(=O)Oc1ccccc1`: -0.42%.
